Source: PubChem BioAssay
This is a sample that favours compounds with a hit; in the whole collection about 19% have one here.
Giardia kill: kills Giardia lamblia; Giardia lamblia trophozoite viability; activity change, % at 7.66 µM, hits read low; 340,000 compounds, 0.15% hits; AID 540267; in the data active means activity change below about -80%; inconclusive means between about -30% and that limit;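 further: parasites exposed to compound for two days anaerobically before the ATP read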
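Luminescence from cellular ATP indicates surviving trophozoites (100 cells/well) following 48 hrs anaerobic compound treatment at 37 deg C; signal develops 15-30 min at room temperature.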
TDP1 cell noCPT: qHTS for Inhibitors of human tyrosyl-DNA phosphodiesterase 1 (TDP1): qHTS in cells in absence of CPT; DT40 Tdp1-/- hTDP1 cells, no CPT, ATP luminescence, 48 h; Potency, µM (highest dose often 46.2 µM), actives largely listed as inhibitors; 420,000 compounds, 15% hits; further: nearly all actives have a fitted effect of over 55% in size
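Chicken DT40 Tdp1-/- cells stably complemented with human TDP1 were seeded at 400 cells/well with DMSO in place of 20 nM camptothecin. After compound pinning, cells grew at least 48 hr at 37 °C; viability read by CellTiter-Glo luminescence.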
TDP1 block: inhibitors of human tyrosyl-DNA phosphodiesterase TDP1 | Q9NUW8 | recombinant TDP1, AlphaScreen DNA substrate cleavage | Potency, µM (top dose mostly 130 µM), hits mostly inhibitors | 350,000 compounds, 0.28% hits | AID 485290; further: nearly all actives have a fitted effect of over 40% in size
Target sequence (Q9NUW8 whole entry, looked up): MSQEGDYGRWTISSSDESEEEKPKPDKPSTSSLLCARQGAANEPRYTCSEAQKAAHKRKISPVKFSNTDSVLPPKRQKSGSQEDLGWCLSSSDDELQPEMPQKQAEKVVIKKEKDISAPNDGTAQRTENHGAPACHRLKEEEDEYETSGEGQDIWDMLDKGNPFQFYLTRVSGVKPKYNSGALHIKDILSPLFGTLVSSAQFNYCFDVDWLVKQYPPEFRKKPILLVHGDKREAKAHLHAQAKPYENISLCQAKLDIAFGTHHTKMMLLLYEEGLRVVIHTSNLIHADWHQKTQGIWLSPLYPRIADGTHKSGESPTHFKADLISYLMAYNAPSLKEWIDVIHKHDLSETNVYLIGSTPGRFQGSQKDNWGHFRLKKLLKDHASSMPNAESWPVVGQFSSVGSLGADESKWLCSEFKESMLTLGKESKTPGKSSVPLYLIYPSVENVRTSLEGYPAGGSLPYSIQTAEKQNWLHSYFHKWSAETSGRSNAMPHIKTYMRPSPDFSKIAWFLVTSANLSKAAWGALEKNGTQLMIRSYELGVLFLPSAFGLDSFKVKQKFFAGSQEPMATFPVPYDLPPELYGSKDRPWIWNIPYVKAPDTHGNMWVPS
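Compounds were preincubated with Tdp1 (1 nM final) for 15 min at room temperature before substrate (15 nM final) started a 5 min reaction; beads (10 ug/ml final) were then added for 10 min before AlphaScreen detection.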
ELG1 repair inh: inhibitors of ELG1-dependent DNA repair in HEK293T cells | HEK293T ELG1-luciferase reporter, luminescence, 16 h; DNA damage induced by 5-fluorouridine | Potency, µM (titrated, usually from 46.1 µM), hits mostly inhibitors | 330,000 compounds, 2.3% hits | AID 504467; further: nearly all actives have a fitted effect of over 55% in size
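Reporter activity after DNA damage by 5-fluorouridine is monitored. Compound-treated cells incubate 16 hr at 37 °C, then ONE-Glo is added for 30 min before luminescence reading.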
DT40 TDP1 CPT: growth inhibition of DT40 Tdp1-/-;hTDP1 cells with camptothecin (screen for TDP1 inhibitors). chicken DT40 Tdp1-/-;hTDP1 cells + 20 nM CPT, ATP luminescence, 48 h. Potency, µM (doses to about 46.2 µM), usual class: inhibitors. 420,000 compounds, 12% hits. AID 686979; further: nearly all actives have a fitted effect of over 55% in size
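Chicken DT40 Tdp1-/- cells stably complemented with human TDP1 were seeded at 400 cells/well in medium containing 20 nM camptothecin, exposed to pin-transferred compounds, and grown at 37 °C for at least 48 hr. Viability was read as ATP luminescence.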
IL-1B inflam inh: blocks inflammasome-driven IL-1 beta release; activity change, % at 57.5 µM; THP-1 LPS/ATP IL-1B secretion, AlphaLISA, 16 h; hits give low values; 360,000 compounds, 4.7% hits; in the data active means activity change below about -50%; inconclusive means mostly about -30% to -49%
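THP-1 cells pretreated 1 hr with compounds (up to 57.5 uM final), then stimulated with LPS (250 ng/mL final) plus ATP (1.25 mM final); secreted IL-1B measured by AlphaLISA after 16 hr, decreased signal indicating inhibition.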
Hits are given with their value; n = inactive; u = inconclusive; x = no result given; [ ] = remark or other dose. Unless noted, the call rests on the fitted dose curve; in most records, active means well fitted curve in the direction sought with a large enough effect; inconclusive means small, poorly fitted or top-dose-only effect, or another doubt; inactive means no such curve, though single readings can be large; an effect the other way counts as inactive or inconclusive.

SMILES | Giardia kill | TDP1 cell noCPT | TDP1 block | ELG1 repair inh | DT40 TDP1 CPT | IL-1B inflam inh
Cc1ccc(-n2c(=O)c3sc4ccccc4c3n(CC(=O)NC3CCCC3)c2=O)cc1C | x | u | n | x | u | x
COc1ccc(-c2[nH]c(-c3ccc(O)cc3)nc2-c2ccccc2)cc1 | x | u | n | x | 15µM | x
CCOC(=O)c1sc(=S)n(-c2ccccc2Cl)c1SC | n | u | n | n | u | -67.4
CCSc1nc(-c2ccc(OC)cc2)cc(-c2ccccc2)c1C#N | n | 23µM | u | n | u | n
CC(C)CC(NC(=O)CC12CC3CC(CC(C3)C1)C2)C(=O)NC1=NCCS1 (stereo not given) | n | 26µM | n | n | u | n
O=C(NCCC(=O)N(CCc1ccccc1)Cc1ccccc1)c1ccc(Br)cc1 | n | 26µM | x | n | u | n
O=[N+]([O-])/C(Cl)=C(/NCCO)C(Cl)=C(Cl)Cl | -100.1 | n | x | x | n | n
CCn1c(SCC(=O)c2cccs2)nnc1-c1cccs1 | n | n | n | u | n | n
COc1cc(Cl)ccc1OCc1cc(C(=O)N(C)CC2CCCCO2)no1 (stereo not given) | n | n | n | u | n | n
Cc1ccc(C(=O)c2sc(Nc3ccc(F)cc3)nc2N)c(C)c1 | x | 15µM | n | x | 13µM | x
COc1cccc(-c2nc(CS(=O)(=O)CC(=O)NCCCN3CCOCC3)c(C)o2)c1 | n | n | n | n | n | -77.1
COc1ccc(C(=O)COC(=O)c2cnc(C)cn2)cc1OC | n | n | n | n | n | n
O=C1C=CC2(O[C@H](c3ccccc3)[C@@H](c3ccccc3)O2)[C@H](Sc2ccccc2O)C1 | n | 0.58µM | x | x | 0.46µM | -117
CCCc1nc2c(Cl)cc(C(F)(F)F)cn2c1Cc1ccc(OC)cc1C | x | 16µM | x | x | 21µM | n
COC(=O)CN1CC(=O)N(c2ccccc2)C1=S | n | n | n | n | n | n
COc1ccccc1NC(=O)C1=C(C)Nc2nc(SCc3ccccc3C)nn2C1CC(C)C (stereo not given) | x | 21µM | n | x | n | x
COc1cc(OC)cc(C2=Cc3ccc(OC)cc3C(CC(C)=O)N2c2ccc(C#CC3(O)CCCCC3)cc2)c1 (stereo not given) | x | 21µM | x | x | u | n
Cc1nn(CC(=O)N(C)c2c(N)n(Cc3ccccc3)c(=O)[nH]c2=O)c(C)c1[N+](=O)[O-] | n | n | n | n | n | n
CCOC(=O)c1c(CSc2ccc(C)cc2)oc2ccc(O)cc12 | n | u | n | n | u | n
O=C1c2ccccc2CC[C@H]1CNCCc1ccc(O)cc1 | x | 13µM | n | x | 13µM | x
CN(C)c1nc(OCCNC(=O)COc2ccccc2Cl)nc(N(C)C)n1 | n | 10.3µM | n | u | u | n
CCCSc1nc2ccsc2c(=O)n1CC | n | n | n | n | n | n
C=C1C(=O)OC2C=C(CO)CCC=C(CO)CC(OC(=O)C(C)C)C12 (stereo not given) | n | 2.91µM | x | x | 2.91µM | -100.9
Cc1sc2ncnc(NCCCn3ccnc3)c2c1C | n | n | n | n | n | n
Cc1ccc(O)c(C(=O)c2cnc3c(c2)CN(C)C(=O)N3)c1 | n | u | n | u | u | n
SMILES | Giardia kill | TDP1 cell noCPT | TDP1 block | ELG1 repair inh | DT40 TDP1 CPT | IL-1B inflam inh
C=C1C=C(C(F)F)n2ncc(C(=O)NCc3ccc(Cl)cc3Cl)c2N1 | x | 16µM | x | x | 8.9µM | x
CC(C)c1cc(N=NC(N)=O)cc(C(C)C)c1O | u | n | n | n | n | n
CCC(=O)N1CCc2cc(-c3csc(NC(=O)c4ccco4)n3)ccc21 | n | 13µM | n | u | u | n
O=C(Nc1ccn(Cc2c(F)c(F)cc(F)c2F)n1)c1ccc(COc2ccc(Cl)cc2Cl)o1 | n | u | n | u | n | u
c1ccc(-c2nnc(C(c3ccccc3)c3ccccc3)o2)cc1 | n | 18µM | n | n | 26µM | n
CNC1CCC(c2ccc(Cl)c(Cl)c2)c2ccccc21 (stereo not given) | x | 18.4µM | n | x | 14.6µM | x
CCc1nc2cccnc2n1-c1ccc(CC(=O)Nc2ccc(C)cc2)cc1 | x | u | n | x | u | x
Cc1ccc(-n2ncc3c2CCCC3NC(=O)CCN2CCCC2=O)cc1C (stereo not given) | n | n | n | n | n | n
COc1cccc(C2=Nn3c(nnc3-c3cc(OC)cc(OC)c3)SC2)c1 | x | x | n | x | x | x
Cc1cc(C)cc(OCCOCCn2c(-c3ccc(Cl)cc3)nc3ccccc3c2=O)c1 | x | n | x | x | u | x
Cc1ccccc1Nc1nc(N)nc(CSCC(=O)Nc2cccc(Br)c2)n1 | n | 16.4µM | n | u | u | n
COCCCn1c(SCC(=O)NNC(=O)c2cccc(O)c2)nnc1-c1ccncc1 | n | n | n | n | n | n
CCOc1ccc(NC(=S)N=Nc2c(O)[nH]c3ccccc23)cc1 | n | 7.3µM | n | u | 9.2µM | n
O=c1cc(OCc2ccccc2)cc[nH]1 | n | n | n | n | n | -65.7
COc1ccc(Cn2ccc3nc(C)c(C(=O)Nc4ccc(OC(F)(F)F)cc4)cc3c2=O)cc1 | x | u | n | x | u | x
C[C@H](NC(=O)c1cccc([N+](=O)[O-])c1)C(=O)OCC(=O)c1ccccc1Br | n | n | n | n | n | n
O=C(CSc1ncccc1C(=O)Oc1ccccc1Cl)Nc1ccc(C(F)(F)F)cc1Cl | x | 23.1µM | n | x | u | x
O=C(c1ccc2c(=O)n(Cc3ccccc3Cl)c(=S)[nH]c2c1)N1CCOCC1 | n | n | n | n | n | n
CC(C)(C)C(=O)c1cn(CC(=O)NCc2ccc3c(c2)OCO3)c2ccccc12 | n | 23.1µM | n | n | u | n
Cn1ncc2c(Nc3cccc(F)c3)ncnc21 | x | n | n | x | n | x
O=C(Nc1ccc2c(c1)OCCO2)C(c1cc2ccccc2o1)N1CCN(C/C=C/c2ccccc2)CC1 (stereo not given) | x | 16µM | x | x | 15µM | n
CCN(CC)S(=O)(=O)c1ccc(N2CCOCC2)c(NC(=O)c2ccccc2F)c1 | n | u | n | n | u | n
